The full data set covers some 8,800 targets. This sample favours those with a hit. About 0.5% of all pairs of compound and target were hits.
compound: c1cn2cc(-c3ccc4cn[nH]c4c3)nc(Nc3ccc(N4CCOCC4)cc3)c2n1 [entospletinib]; test: log2 fold change, soluble protein after heating vs DMSO (PISA); higher = thermal stabilisation; K562 lysate, 10 uM; active = over 0.2 and 3.5 SD of the protein, either way, in both replicates (recomputed)
Method in brief: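 Log-two fold change in thermal stability relative to solvent controls is reported from duplicates. For each sample, crude K562 extract from dounce-homogenised pellets in PBS pH 7.4 with 1 mM MgCl2, at 1 mg/mL protein, was treated with 10 μM compound for 30 min. Aliquots heated for 3 min across 48°C-58°C were pooled, brought to 0.5% NP-40 at 4°C and cleared at 21,000xg for 90 min. The supernatant was quantified by TMTpro 16plex LC-MS/MS with channel sums equalised.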

Sequence of UniProt P50552 (P50552 whole entry, looked up): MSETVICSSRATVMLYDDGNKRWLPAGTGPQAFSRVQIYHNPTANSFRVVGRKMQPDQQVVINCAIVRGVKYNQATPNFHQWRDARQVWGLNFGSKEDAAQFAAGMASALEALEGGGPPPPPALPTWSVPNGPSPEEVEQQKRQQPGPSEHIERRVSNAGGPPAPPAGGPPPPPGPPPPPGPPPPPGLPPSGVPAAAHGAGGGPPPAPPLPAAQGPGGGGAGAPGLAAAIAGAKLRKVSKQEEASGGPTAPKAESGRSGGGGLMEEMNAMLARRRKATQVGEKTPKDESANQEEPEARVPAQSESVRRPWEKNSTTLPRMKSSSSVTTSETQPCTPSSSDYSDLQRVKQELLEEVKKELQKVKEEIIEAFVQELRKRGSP
Sequence of UniProt P42768 (P42768 whole entry, looked up): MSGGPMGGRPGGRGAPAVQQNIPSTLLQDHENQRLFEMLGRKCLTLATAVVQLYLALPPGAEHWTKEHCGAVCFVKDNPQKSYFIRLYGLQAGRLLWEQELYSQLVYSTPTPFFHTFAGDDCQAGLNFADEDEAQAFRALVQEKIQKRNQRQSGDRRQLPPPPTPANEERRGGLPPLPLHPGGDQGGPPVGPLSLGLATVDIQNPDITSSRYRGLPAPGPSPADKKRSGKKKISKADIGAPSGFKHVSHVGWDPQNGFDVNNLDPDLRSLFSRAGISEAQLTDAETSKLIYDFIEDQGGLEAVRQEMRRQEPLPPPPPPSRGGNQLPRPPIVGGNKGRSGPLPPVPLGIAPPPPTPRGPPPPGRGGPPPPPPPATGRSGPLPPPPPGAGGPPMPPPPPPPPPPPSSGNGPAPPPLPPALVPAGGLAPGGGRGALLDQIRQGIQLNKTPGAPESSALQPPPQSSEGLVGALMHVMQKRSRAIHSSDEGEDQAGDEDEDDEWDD
Sequence of UniProt Q9Y5A6 (Q9Y5A6 whole entry, looked up): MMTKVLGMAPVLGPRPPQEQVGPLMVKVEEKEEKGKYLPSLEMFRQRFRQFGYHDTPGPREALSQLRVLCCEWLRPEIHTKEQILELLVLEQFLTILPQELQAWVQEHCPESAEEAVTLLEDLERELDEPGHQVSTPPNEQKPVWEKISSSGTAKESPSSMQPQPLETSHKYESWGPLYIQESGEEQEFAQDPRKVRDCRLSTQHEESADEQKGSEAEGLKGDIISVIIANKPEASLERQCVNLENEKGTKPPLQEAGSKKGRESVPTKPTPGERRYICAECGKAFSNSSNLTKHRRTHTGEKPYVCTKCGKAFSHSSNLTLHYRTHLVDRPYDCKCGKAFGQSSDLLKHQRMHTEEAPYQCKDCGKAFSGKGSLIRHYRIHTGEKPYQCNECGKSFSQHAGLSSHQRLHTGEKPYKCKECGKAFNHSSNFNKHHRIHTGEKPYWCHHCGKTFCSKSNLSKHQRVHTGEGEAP
Sequence of UniProt O43149 (O43149 whole entry, looked up): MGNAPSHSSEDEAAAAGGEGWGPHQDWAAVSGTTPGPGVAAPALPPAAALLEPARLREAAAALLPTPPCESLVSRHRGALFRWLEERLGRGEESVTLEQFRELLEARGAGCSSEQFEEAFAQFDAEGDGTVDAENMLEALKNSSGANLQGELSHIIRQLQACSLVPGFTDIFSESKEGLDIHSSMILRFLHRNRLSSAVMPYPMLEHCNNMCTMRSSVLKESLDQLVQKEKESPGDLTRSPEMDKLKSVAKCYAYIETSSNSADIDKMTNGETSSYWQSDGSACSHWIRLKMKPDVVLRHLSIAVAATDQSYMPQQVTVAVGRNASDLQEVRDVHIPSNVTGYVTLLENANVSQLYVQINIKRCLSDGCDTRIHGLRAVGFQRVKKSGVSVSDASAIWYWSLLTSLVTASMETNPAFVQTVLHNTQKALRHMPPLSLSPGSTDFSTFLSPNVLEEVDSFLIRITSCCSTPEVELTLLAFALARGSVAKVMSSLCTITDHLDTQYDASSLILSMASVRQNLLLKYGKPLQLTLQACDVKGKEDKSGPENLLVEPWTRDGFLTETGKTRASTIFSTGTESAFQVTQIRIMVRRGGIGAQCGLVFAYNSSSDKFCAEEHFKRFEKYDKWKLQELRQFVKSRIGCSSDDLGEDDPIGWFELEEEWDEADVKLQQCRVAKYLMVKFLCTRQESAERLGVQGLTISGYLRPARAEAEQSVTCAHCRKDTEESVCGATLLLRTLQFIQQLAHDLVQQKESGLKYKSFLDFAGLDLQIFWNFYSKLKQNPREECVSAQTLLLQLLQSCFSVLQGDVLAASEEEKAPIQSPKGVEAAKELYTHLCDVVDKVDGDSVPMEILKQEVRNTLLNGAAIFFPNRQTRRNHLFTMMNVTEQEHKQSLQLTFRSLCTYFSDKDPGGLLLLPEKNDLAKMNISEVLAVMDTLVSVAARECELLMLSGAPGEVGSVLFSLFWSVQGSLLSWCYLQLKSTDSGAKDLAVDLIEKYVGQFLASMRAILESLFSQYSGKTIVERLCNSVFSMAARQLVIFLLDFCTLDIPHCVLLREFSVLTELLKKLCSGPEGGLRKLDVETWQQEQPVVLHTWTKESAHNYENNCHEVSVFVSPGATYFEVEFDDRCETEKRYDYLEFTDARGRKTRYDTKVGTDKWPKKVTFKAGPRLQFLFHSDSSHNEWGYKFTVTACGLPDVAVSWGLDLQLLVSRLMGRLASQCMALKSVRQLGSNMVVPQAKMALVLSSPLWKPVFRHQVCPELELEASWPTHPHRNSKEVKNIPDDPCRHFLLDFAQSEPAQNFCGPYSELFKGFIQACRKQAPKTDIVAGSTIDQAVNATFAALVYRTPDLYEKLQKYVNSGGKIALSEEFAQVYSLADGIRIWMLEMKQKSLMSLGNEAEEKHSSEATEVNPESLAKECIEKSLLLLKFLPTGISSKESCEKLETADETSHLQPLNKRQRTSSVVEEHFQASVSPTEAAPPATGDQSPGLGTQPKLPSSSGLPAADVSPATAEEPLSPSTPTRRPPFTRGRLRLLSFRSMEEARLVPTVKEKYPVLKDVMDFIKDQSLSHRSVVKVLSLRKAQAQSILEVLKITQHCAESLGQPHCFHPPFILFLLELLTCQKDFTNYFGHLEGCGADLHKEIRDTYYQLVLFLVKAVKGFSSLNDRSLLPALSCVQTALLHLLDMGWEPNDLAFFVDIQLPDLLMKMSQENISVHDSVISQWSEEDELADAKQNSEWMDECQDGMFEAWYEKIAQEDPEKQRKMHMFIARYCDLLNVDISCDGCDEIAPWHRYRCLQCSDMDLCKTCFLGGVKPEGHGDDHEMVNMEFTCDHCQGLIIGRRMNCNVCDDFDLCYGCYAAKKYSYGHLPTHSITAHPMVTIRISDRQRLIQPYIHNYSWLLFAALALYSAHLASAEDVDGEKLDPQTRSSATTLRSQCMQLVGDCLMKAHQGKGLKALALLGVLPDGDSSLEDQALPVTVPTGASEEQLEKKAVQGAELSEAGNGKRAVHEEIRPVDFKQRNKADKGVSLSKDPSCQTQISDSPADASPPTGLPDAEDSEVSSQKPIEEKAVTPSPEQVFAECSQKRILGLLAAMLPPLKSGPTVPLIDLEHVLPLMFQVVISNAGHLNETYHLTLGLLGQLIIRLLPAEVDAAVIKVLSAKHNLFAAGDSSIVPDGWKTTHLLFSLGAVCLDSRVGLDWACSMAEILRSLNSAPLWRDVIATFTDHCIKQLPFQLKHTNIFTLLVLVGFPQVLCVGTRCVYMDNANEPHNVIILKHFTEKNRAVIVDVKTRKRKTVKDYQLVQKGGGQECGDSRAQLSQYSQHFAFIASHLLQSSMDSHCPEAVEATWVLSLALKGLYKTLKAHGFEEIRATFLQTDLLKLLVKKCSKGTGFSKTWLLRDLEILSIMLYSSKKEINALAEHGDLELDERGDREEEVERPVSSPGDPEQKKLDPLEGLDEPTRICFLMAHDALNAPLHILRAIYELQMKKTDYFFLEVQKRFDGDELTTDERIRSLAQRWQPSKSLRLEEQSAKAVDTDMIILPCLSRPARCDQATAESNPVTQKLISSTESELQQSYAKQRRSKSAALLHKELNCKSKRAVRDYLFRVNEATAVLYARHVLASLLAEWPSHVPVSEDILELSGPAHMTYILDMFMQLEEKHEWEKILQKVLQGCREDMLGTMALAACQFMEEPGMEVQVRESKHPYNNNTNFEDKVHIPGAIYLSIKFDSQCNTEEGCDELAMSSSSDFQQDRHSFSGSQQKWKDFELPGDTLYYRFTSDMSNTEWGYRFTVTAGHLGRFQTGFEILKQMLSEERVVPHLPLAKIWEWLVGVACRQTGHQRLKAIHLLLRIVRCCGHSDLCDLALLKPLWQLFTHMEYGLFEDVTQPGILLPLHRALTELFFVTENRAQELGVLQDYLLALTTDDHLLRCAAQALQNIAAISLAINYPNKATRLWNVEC
Sequence of UniProt Q9Y5J1 (Q9Y5J1 whole entry, looked up): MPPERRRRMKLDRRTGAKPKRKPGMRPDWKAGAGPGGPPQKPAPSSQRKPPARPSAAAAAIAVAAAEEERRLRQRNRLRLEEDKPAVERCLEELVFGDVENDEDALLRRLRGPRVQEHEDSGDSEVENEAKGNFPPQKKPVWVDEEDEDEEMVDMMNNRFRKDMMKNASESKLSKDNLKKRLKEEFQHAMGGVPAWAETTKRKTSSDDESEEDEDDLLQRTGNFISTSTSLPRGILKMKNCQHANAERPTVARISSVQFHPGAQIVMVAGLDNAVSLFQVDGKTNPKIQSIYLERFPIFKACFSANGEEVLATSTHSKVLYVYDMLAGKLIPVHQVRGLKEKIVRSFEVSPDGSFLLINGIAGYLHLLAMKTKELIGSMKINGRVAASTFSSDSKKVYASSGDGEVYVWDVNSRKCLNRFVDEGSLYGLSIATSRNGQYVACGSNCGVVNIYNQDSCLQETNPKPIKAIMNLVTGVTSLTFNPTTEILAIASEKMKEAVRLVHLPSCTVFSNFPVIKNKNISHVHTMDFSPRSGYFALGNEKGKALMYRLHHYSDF
Sequence of UniProt P58557 (P58557 whole entry, looked up): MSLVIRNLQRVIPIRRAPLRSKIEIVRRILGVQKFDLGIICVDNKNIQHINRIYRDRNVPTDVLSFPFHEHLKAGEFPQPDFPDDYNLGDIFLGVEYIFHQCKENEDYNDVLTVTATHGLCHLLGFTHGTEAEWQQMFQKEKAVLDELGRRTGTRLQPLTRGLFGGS

log2 fold change, inactive:
YBEY (UniProt P58557) 0.029
WAS (UniProt P42768) -0.055
ZNF598 isoform 3 (UniProt Q86UK7) -0.017
ZNHIT6 (UniProt Q9NWK9) -0.062
VTN (UniProt P04004) -0.146
WDR36 (UniProt Q8NI36) -0.011
UTRN isoform 2 (UniProt P46939) -0.424
VCPIP1 (UniProt Q96JH7) 0.006
VPS41 (UniProt P49754) 0.007
VASP (UniProt P50552) -0.013
YRDC (UniProt Q86U90) -0.016
WRNIP1 (UniProt Q96S55) -0.02
ZDHHC17 (UniProt Q8IUH5) 0.009
YDJC (UniProt A8MPS7) 0.051
VASN (UniProt Q6EMK4) -0.027
VAV1 (UniProt P15498) 0.004
UTP18 (UniProt Q9Y5J1) -0.136
WDR91 (UniProt A4D1P6) -0.029
ZNF346 (UniProt Q9UL40) 0.02
ZZEF1 (UniProt O43149) 0.004
USP34 (UniProt Q70CQ2) -0.005
UNKL (UniProt E9PDK2) 0.108
ZSCAN21 (UniProt Q9Y5A6) -0.208
UQCC2 (UniProt Q9BRT2) -0.039
WIPI1 (UniProt Q5MNZ9) -0.001
